# Experimental data reported in the supplement of paper PMC10681739.
# Target: T1, ETS1 (UniProt P14921)
# T1 sequence: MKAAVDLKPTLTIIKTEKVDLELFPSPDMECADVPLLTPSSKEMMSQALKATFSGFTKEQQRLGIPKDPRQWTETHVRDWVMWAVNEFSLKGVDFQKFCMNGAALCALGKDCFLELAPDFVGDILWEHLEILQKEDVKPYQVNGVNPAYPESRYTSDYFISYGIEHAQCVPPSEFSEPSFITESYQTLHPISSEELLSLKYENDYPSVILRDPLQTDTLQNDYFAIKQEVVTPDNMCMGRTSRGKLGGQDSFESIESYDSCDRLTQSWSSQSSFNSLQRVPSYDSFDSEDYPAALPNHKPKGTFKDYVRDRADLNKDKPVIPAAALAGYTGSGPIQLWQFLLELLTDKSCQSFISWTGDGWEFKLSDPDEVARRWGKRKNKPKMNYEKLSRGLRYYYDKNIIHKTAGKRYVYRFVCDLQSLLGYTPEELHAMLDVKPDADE
# Assay: ETS1 binding intensity (PBM fluorescence), ETS1 alone (arbitrary fluorescence units); higher = stronger binding
# Settings: ETS1 concentration 1 nM; RUNX1 concentration 0 nM
row,Sequence,ETS1 binding intensity
1,GCCACACAGGCAGGAAAGCCACAGCCCACGTCTCCG,471
2,CCGATGGCGGCGGAACTGTGGTCAGGGCTGCCCTGA,365
3,GCCCACTTCCTGCCGTAAGAGAAAACCACTAACACA,890
4,ACTCCCTAGAGCAGGAAGCCTGTGGTTTGTAATTGG,1140
5,CATCAAGTATTTCCTCACGCAAGCAACCGCATCCAT,392
6,AAAGTTGTATAGTGAGGATGTGGTCAAGAACTCACC,577
7,AGGACCGGAAGTGCCCGAGGGCGGCCGCAGAACGGT,8870
8,TGTGTCACTTCCCTATCTGTTGCGGTTGTTCACTCC,409
9,GGTCCCCCCGGTTCCGGCGCGGTTGAGGCCTTCGGT,683
10,GAAAGGGTTCATCCAGGAAACCACAACCCAGTGCCG,808
11,CGGCTGTTTTCCAGGATGTTGTGGTCATGGCGGTGT,1590
12,AGGACACAGACAGGAAACCCGCAGGCTTTGTTTTTT,2580
13,GTTGAAATTGAGCTTCCGTTGGTGGTTAACCCTCTG,648
14,AGGGAAGCAGGAAGTGACTGCGGGAGTGGAGCCGGC,3920
15,TCTAGTTCTGGTTTCCGGACCGCATTCGGAACTAGA,1000
16,GTTGGGTGGGGAAGTGGATGGTGGTTTTGGCAGAGG,542
17,TTTGCTGCAGAAGGATGTGGTTTATTCAGGTTTGAC,676
18,GACAAAACACAGAAAGGAAGTGGTCAACTATTGCAC,2510
19,AAAGACAGGATGTGGGGGAGTGAGCCACAAGGGCCC,1160
20,CTGACACTTCCGGGAGCCTTGTAGCCACAGGAATCA,2490

row,Sequence,ETS1 binding intensity
1,GCAGAGTTTACAACAGGATGTGGTTATTGGCGCTGC,8870
2,GAGACACTCTGCTTCCTGCGGTGGAAGATTCAGTAT,473
3,GTGAACTTCCTCCCCCACTGCCTATTTTTACCGCAG,624
4,CCGAGCTTAACGACATCCTGCGGCTCAGCGTGGAGG,435
5,AGGCAAACTACAGGAAGATCCTGCCCGCAACTTGGT,454
6,GACTCCATTTCCCGTCGGCTCGCGGTGGGAGCGCCG,417
7,AGCTTGACGAAGGCTTCCTGTGGTTTGGGTTGATGT,486
8,CCGCGCACCCGGAACTACCTCCCGACCCGCATCCCC,562
9,TGCACGGTAAGCAGGAAGCTGCGGCCGAGCTGAGTC,2020
10,CCCAATTTCCTTTGCTCTGCTGTCTGCCAACCGCAA,418
11,TGGCTTATCCTAACAGGAAGTGGTTTATCTGATCCT,16100
12,CCATATCTGGCTTCCTAAGGAGGAACCACAAACCGT,375
13,CGCCGCTCAACTTCCGGCAACCACAGCTCTCTCTGA,1830
14,GCGAGAGGGAGGAAGTGACTCACCAACCACAACAAA,1480
15,CTCTGAGCAGGAAGTGACAAAACCACGCAGGGCAGG,3150
16,CTGCCCAGCCACTTCCTGCCCAACCACAGACTGACA,2210
17,GCTGCAGCAGGCGGGAAGTCTGCGGTTCGCGGGCTC,622
18,GGCAACCGGCCCCGGAAGTTGCGGCAGGTGCGTCCA,5780
19,GCTGGGGCAGGAAGCTTCTAGGCCACAGACAGGACG,1190
20,AGGGCTGAAACAGGATGTGGTGAGTGAGGTAGGGTG,6020

# Target: T1, ETS1
# Assay: ETS1 binding intensity (PBM fluorescence) in presence of RUNX1, normalised to ETS1-only experiment (arbitrary fluorescence units); higher = stronger binding
# Settings: ETS1 concentration 1 nM; RUNX1 concentration 25 nM
row,Sequence,ETS1 binding intensity
1,GCCACACAGGCAGGAAAGCCACAGCCCACGTCTCCG,378
2,CCGATGGCGGCGGAACTGTGGTCAGGGCTGCCCTGA,510
3,GCCCACTTCCTGCCGTAAGAGAAAACCACTAACACA,2190
4,ACTCCCTAGAGCAGGAAGCCTGTGGTTTGTAATTGG,7950
5,CATCAAGTATTTCCTCACGCAAGCAACCGCATCCAT,634
6,AAAGTTGTATAGTGAGGATGTGGTCAAGAACTCACC,4380
7,AGGACCGGAAGTGCCCGAGGGCGGCCGCAGAACGGT,16700
8,TGTGTCACTTCCCTATCTGTTGCGGTTGTTCACTCC,841
9,GGTCCCCCCGGTTCCGGCGCGGTTGAGGCCTTCGGT,676
10,GAAAGGGTTCATCCAGGAAACCACAACCCAGTGCCG,1820
11,CGGCTGTTTTCCAGGATGTTGTGGTCATGGCGGTGT,6320
12,AGGACACAGACAGGAAACCCGCAGGCTTTGTTTTTT,5290
13,GTTGAAATTGAGCTTCCGTTGGTGGTTAACCCTCTG,921
14,AGGGAAGCAGGAAGTGACTGCGGGAGTGGAGCCGGC,3540
15,TCTAGTTCTGGTTTCCGGACCGCATTCGGAACTAGA,1390
16,GTTGGGTGGGGAAGTGGATGGTGGTTTTGGCAGAGG,713
17,TTTGCTGCAGAAGGATGTGGTTTATTCAGGTTTGAC,3620
18,GACAAAACACAGAAAGGAAGTGGTCAACTATTGCAC,4930
19,AAAGACAGGATGTGGGGGAGTGAGCCACAAGGGCCC,1720
20,CTGACACTTCCGGGAGCCTTGTAGCCACAGGAATCA,2590

row,Sequence,ETS1 binding intensity
1,GCAGAGTTTACAACAGGATGTGGTTATTGGCGCTGC,46800
2,GAGACACTCTGCTTCCTGCGGTGGAAGATTCAGTAT,482
3,GTGAACTTCCTCCCCCACTGCCTATTTTTACCGCAG,596
4,CCGAGCTTAACGACATCCTGCGGCTCAGCGTGGAGG,471
5,AGGCAAACTACAGGAAGATCCTGCCCGCAACTTGGT,2160
6,GACTCCATTTCCCGTCGGCTCGCGGTGGGAGCGCCG,453
7,AGCTTGACGAAGGCTTCCTGTGGTTTGGGTTGATGT,964
8,CCGCGCACCCGGAACTACCTCCCGACCCGCATCCCC,592
9,TGCACGGTAAGCAGGAAGCTGCGGCCGAGCTGAGTC,3120
10,CCCAATTTCCTTTGCTCTGCTGTCTGCCAACCGCAA,491
11,TGGCTTATCCTAACAGGAAGTGGTTTATCTGATCCT,31300
12,CCATATCTGGCTTCCTAAGGAGGAACCACAAACCGT,828
13,CGCCGCTCAACTTCCGGCAACCACAGCTCTCTCTGA,3870
14,GCGAGAGGGAGGAAGTGACTCACCAACCACAACAAA,5020
15,CTCTGAGCAGGAAGTGACAAAACCACGCAGGGCAGG,6770
16,CTGCCCAGCCACTTCCTGCCCAACCACAGACTGACA,4910
17,GCTGCAGCAGGCGGGAAGTCTGCGGTTCGCGGGCTC,6590
18,GGCAACCGGCCCCGGAAGTTGCGGCAGGTGCGTCCA,8090
19,GCTGGGGCAGGAAGCTTCTAGGCCACAGACAGGACG,1360
20,AGGGCTGAAACAGGATGTGGTGAGTGAGGTAGGGTG,16600
